In the library only some 2.5% were active in any assay of this set; here they are far more common.
MCL1 BIM primary = disrupts human MCL1 binding to BIM-BH3 peptide | Q07820 | GST-MCL1 / FITC-Bim-BH3 fluorescence polarization | inhibition, % at 10.9 µM | actives 0.68% (n = 320,000);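 active = inhibition above the mean inhibition of all tested compounds plus 3 SD, set per campaign, cut at about 40% in these data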;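 note: 0% = DMSO wells and 100% = unlabeled Bim-BH3 peptide control; higher means more loss of mP so more displacement of Bim peptide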
14-3-3 Bad PPI = disrupts binding of bovine 14-3-3 zeta to phospho-Bad peptide | P63103 | TR-FRET 14-3-3zeta/Dy647-pBad peptide displacement, 1 h | inhibition, % at 21.7 µM | actives 0.71% (n = 220,000) | AID 781;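 active = inhibition above about 70%, limit read from the data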;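 note: 0% = full 14-3-3 plus peptide FRET controls and 100% = background without 14-3-3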
Target sequence (P63103 whole entry, looked up): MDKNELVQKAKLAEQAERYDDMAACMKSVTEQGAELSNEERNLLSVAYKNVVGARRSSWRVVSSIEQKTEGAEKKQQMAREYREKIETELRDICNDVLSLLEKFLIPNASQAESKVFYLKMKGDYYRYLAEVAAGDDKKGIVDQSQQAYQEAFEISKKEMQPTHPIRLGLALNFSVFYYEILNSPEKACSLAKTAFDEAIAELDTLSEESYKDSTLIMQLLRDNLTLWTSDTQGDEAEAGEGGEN
Mcl1-Bid inh = disrupts binding of human Mcl-1 to Bid peptide. Q07820. TR-FRET Mcl-1/Bid-Dy647 peptide binding, 1536-well. inhibition, % at 21.7 µM. actives 0.97% (n = 220,000);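 active = compounds that cut the binding signal by more than half at the single screening dose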;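 note: His-tagged Mcl-1 with europium anti-His antibody binding Bid BH3 peptide; 0% = Mcl-1 plus peptide wells and 100% = peptide-only wells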
Mcl-1 Bim block = human Bim-Mcl-1 interaction inhibition | Bead-based flow cytometry, Bim peptide-Mcl-1 binding | actives 0.1% (n = 190,000) | Q07820 | inhibition, % at 10 µM | AID 1009; in the data active = inhibition above about 40%;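 note: 0% = no compound tracer wells and 100% = peptide blocker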
Mcl1-Noxa inh = disrupts binding of human Mcl-1 to Noxa peptide. TR-FRET Mcl-1/Noxa peptide binding, 2 h. inhibition, % at 21.7 µM. actives 1.5% (n = 220,000). AID 1022;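 active = compounds that cut the protein-peptide binding signal by more than 50% relative to plate controls in a single-dose test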;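 note: His-tagged Mcl-1 with rhodamine Noxa BH3 peptide and terbium anti-His antibody; 0% = Mcl-1 plus Noxa peptide wells and 100% = peptide-only wells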
BCLXL inh confirm = counter-screen for MCL1 inhibitors: confirmation of human Bcl-xL inhibitors; inhibition, % at 10.9 µM; actives 54% (n = 1,700); shares compounds with MCL1 BIM primary; AID 2166; GST-Bcl-xL / FITC-Bim BH3 peptide FP binding;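 active = inhibition above a cutoff equal to the mean inhibition of all tested compounds plus 3 SD, cut at about 30% in these data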;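 note: 0% = DMSO wells and 100% = unlabeled Bim BH3 control peptide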
Target sequence (Q07817 whole entry, looked up): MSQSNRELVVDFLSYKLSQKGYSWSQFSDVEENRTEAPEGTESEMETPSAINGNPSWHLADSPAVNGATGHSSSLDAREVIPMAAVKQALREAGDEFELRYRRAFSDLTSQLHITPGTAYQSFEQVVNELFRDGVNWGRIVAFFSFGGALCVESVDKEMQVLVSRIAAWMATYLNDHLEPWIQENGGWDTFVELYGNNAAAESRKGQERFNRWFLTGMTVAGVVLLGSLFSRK
MCL1 inh confirm = MCL1-BIM-BH3 interaction inhibition, confirmation. shares compounds with MCL1 BIM primary. GST-MCL1 / FITC-Bim-BH3 fluorescence polarization. inhibition, % at 10.9 µM. actives 61% (n = 1,700). AID 2168;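 active = inhibition above the average of all tested compounds plus 3 SD, cut at about 40% in these data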;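 note: 0% = DMSO wells and 100% = unlabeled Bim-BH3 control peptide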
* = called active by the depositor; . = no result given; + = active, no number; [ ] = another dose, or the depositor's remark.

SMILES | MCL1 BIM primary | 14-3-3 Bad PPI | Mcl1-Bid inh | Mcl-1 Bim block | Mcl1-Noxa inh | BCLXL inh confirm | MCL1 inh confirm
CN(C)c1ncc(C2=C(Cl)C(=O)C(N3CCCC3)=C(Cl)C2=O)s1 | 91* | 79*[fluorescence artefact?] | 61* | 85* | 112* | 63* | 85*
Cc1c(C(=O)c2ccc(F)cc2F)c2ccccn2c1CCC#N | 117* | . | . | . | . | 5 | 6
CCCCc1ccc(NC(=O)Nc2cnccn2)cc1 | -1 | . | . | . | . | . | .
CCNc1ccc2noc3c2c1C(=O)c1ccccc1-3 | + | -14 | 88* | 2 | -239 | 184* | +
Cc1ccc(CNC(=O)c2ccccc2SCC(=O)NCC2CCCCC2)cc1 | -3 | 11 | -9 | -2 | -5 | . | .
CN1C(=O)N(C)c2ccc(C=O)c3cccc1c23 | 73* | 7 | 16 | 2 | 22 | 65* | 94*
COc1cccc(F)c1C(=O)NC(=O)Nc1ccc2nc(C)oc2c1 | 119* | -6 | -45 | . | 23 | 54* | 40
Cc1nc(Nc2nc(CSc3nc4ccccc4[nH]3)cc(=O)[nH]2)nc2ccccc12 | -1 | 20 | -32 | -2 | -89 | . | .
Cc1ccc(/C(N)=N/OC(=O)c2ccc(Cl)cc2Cl)cc1 | -5 | 6 | -29 | -1 | -6 | . | .
CC(C)[C@@H](COc1ccccc1)N1CCN(Cc2ccccc2)CCC1=O | -7 | . | . | . | . | . | .
c1ccc2[nH]c3cc4ncnc4cc3nc2c1 | + | -3 | -22 | 13 | 12 | + | +
COCCNC(=O)NC(=O)CN1CCCc2ccccc21 | 74* | -6 | -21 | -1 | 12 | 7 | 12
CCOC(=O)C1=C(CSc2nc3c(cc2C#N)CN(C)CC3)OC(N)=C(C#N)C1c1ccccc1 (configuration not stated) | 85* | 7 | -16 | -4 | 33 | 16 | 8
Cc1cnc(C(=O)OCC(=O)Nc2cccc(Cl)c2)cn1 | 1 | -3 | 7 | -5 | 2 | . | .
CCC1=NN(C(=O)Cc2ccc([N+](=O)[O-])cc2)C(O)(C(F)(F)F)C1 (configuration not stated) | 0 | -3 | -9 | . | 24 | . | .
O=C1c2ccccc2-c2onc3ccc(NCc4ccco4)c1c23 | 199* | -5 | 57* | 35 | 9 | 162* | 188*
COc1cc2c(ccc3cc(OC)c(OC)c(O)c32)cc1O | 78* | 78* | -21 | . | 107* | 29 | 82*
Cc1oc(/N=C/c2ccc(O)cc2O)c(C#N)c1C | 65* | -10 | -46 | 0 | 17 | 57* | 65*
O=C1CC(c2ccccc2)Oc2cc(O)cc(O)c21 (configuration not stated) | 2 | -4 | -59 | . | 8 | . | .
Cc1cc(C)c[n+](-c2[nH]c(=O)sc2/C=N/NC([S-])=Nc2ccccc2)c1 | 167* | -7 | -55 | -7 | 13 | 61* | 60*
CS(=O)(=O)N(CCc1ccccc1)CC(=O)Nc1ccc2c(c1)OCO2 | 3 | -1 | -20 | -1 | 10 | . | .
CC(=O)Oc1cc2cccc(OC(C)=O)c(=O)c2c(OC(C)=O)c1OC(C)=O | 105* | 75* | -55 | 3 | 66* | 29 | 36
COc1ccc(C2C=C(c3ccc(Br)s3)Nc3ncnn32)cc1OC (configuration not stated) | + | 2 | -58 | 1 | -6 | 140* | 161*
O=C(CC1Nc2ccccc2NC1=O)NC1CCCCC1 (configuration not stated) | 6 | . | . | -1 | . | . | .
COc1cc(/C=C/C(=O)CC(=O)/C=C/c2ccc(O)c(OC)c2)ccc1O | 57* | -7 | 1 | 12 | 51* | 5 | -24
SMILES | MCL1 BIM primary | 14-3-3 Bad PPI | Mcl1-Bid inh | Mcl-1 Bim block | Mcl1-Noxa inh | BCLXL inh confirm | MCL1 inh confirm
O=C1/C(=C\c2cc(Br)cc(Br)c2O)SC(=S)N1Cc1ccccc1 | 51* | . | . | . | . | 24 | 49*
COc1ccc(Nc2nc(-c3cccc([N+](=O)[O-])c3)nc3ccccc23)c(OC)c1 | -1 | 17 | 34 | -6 | 27 | . | .
N#C/C(=C\c1cccs1)C(=O)Nc1ccccn1 | 57* | -7 | -10 | . | 18 | 49* | 71*
C/C(N)=C(/C#N)C(=O)CSc1nnc(Nc2cccc(C)c2)s1 | 40* | 7 | -25 | -1 | 36 | 14 | 41*
CCOC(=O)c1c(C)oc2c1c(C=NCCC(=O)O)c(O)c1ccccc12 | 18 | -13 | -29 | -1 | 20 | . | .
O=C(CSc1nc(C2CC2)nc2ccccc12)N1c2ccccc2Sc2ccc(C(F)(F)F)cc21 | 47* | -18 | -22 | -4 | -27 | 11 | 14
COc1ncc(-c2ccc3c(c2)S(=O)(=O)c2cccc(C(=O)NCc4ccco4)c2C3=O)cn1 | 3 | . | . | . | . | . | .
Cc1oc2cc(O)ccc2c(=O)c1-c1nncn1-c1ccccc1 | 109* | -12 | -30 | 0 | 39 | 119* | 139*
CCc1ccccc1NC(=O)Cn1nc(C(F)(F)F)c2c1CCC2 | 1 | -2 | -2 | 0 | -2 | . | .
COc1ccc(S(=O)(=O)Nc2cc(SCC(=O)O)c(O)c3ccccc23)cc1 | . | . | . | . | . | 30 | .
O=[N+]([O-])c1cn(Cc2ccc(Cl)cc2)cn1 | 7 | 16 | -15 | 0 | 0 | . | .
Cc1[nH]c(=S)c(C#N)c(-c2ccccc2)c1C(=O)Nc1ccccc1 | -11 | -3 | -58 | . | -14 | . | .
Cc1cccc(C)c1OCc1cc(C(=O)N2CCNC(=O)C2)no1 | -2 | . | . | . | . | . | .
C/C(CC(=O)Nc1cccc2c1CCCC2)=N\NC(=O)Cc1ccccc1 | 4 | . | . | . | . | . | .
O=C(O)COc1ccc(Br)cc1/C=C1/SC(=O)N(CC(=O)N2CCCC2)C1=O | 13 | 19 | -15 | -1 | 19 | . | .
COc1cc([N+](=O)[O-])cc(/C=C2/SC(=S)N(Cc3ccccc3)C2=O)c1O | 73* | . | . | . | . | 70* | 80*
CCCn1c(/N=C/c2c[nH]c3ccccc23)nc2ccccc21 | 83* | -2 | 18 | 0 | 17 | 10 | 4
ClCc1nc2ccccc2n1Cc1ccccc1 | 160* | . | . | . | . | 54* | 79*
O=C(CSc1nc2ccccc2s1)NNC(=S)Nc1ccc(Cl)cc1 | 43* | -5 | -114 | 4 | -15 | 14 | 13
CCn1cc(C(=O)NCc2ccco2)c(=O)c2cc(S(=O)(=O)N3CCCCCC3)ccc21 | -3 | 2 | -13 | 0 | 12 | . | .
Cc1ccc(/C=C2\SC(=S)N(/N=C/c3cc([N+](=O)[O-])ccc3O)C2=O)o1 | 66* | -12 | -21 | 1 | 91* | 31* | 61*
O=C(O)c1ccccc1C(=O)OCCc1cc2ccccc2c(=O)o1 | 6 | . | . | . | . | . | .
O=C(CSC1=Nc2ccccc2C2=NC(CC(=O)NC3CCCCC3)C(=O)N12)NCc1ccco1 (configuration not stated) | 63* | 3 | -12 | 0 | 10 | 46* | 56*

Source: PubChem BioAssay (several laboratories)
